This is a sample that favours compounds with a hit; in the whole collection about 19% have one here.
CHX counter – Cycloheximide Counterscreen for Small Molecule Inhibitors of Shiga Toxin; cell reporter, cycloheximide protein synthesis inhibition counterscreen; max response, %; 300,000 compounds, 12% hits; in the data active means max response mostly above about 13%, no sharp cut-off; inactive means mostly below about 14%; further: read at 38.3 µM for the half of the compounds with a filed dose
Pf growth 48h – Primary qHTS for delayed death inhibitors of the malarial parasite plastid, 48 hour incubation; P. falciparum luciferase growth in erythrocytes, 48 h; Potency, µM (series often up to 28.7 µM), most hits filed as inhibitors; 310,000 compounds, 5.9% hits; AID 504832, 2011
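Growth was read as firefly luciferase luminescence after a 48 h, 37 C, 5% CO2 exposure of compounds to reporter-bearing P. falciparum cultures (0.1% parasitemia, 2% hematocrit final) in Albumax-supplemented RPMI 1640.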
AMA1 RON2 block – qHTS for Inhibitors of AMA1-RON; Towards Development of Antimalarial Drug Lead: Primary Screen; AlphaScreen AMA1-biotinylated RON2 peptide binding; Potency, µM (doses to about 58.2 µM), usual class: inhibitors; 360,000 compounds, 0.2% hits; AID 720542, 2013; further: nearly all actives have a fitted effect of over 45% in size
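AMA1 (3D7) with his tag at 25 nM final met compounds first, then biotinylated RON2 peptide at 25 nM; detection used donor plus acceptor beads, 10 µg/mL apiece, read by AlphaScreen after 30 min at room temperature.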
Shiga inhibitor – A qHTS for Small Molecule Inhibitors of Shiga Toxin; Vero cells, Shiga toxin protein synthesis inhibition reporter; inhibition, % at 38.7 µM; 290,000 compounds, 9.2% hits; AID 2315, 2010; in the data active means inhibition mostly above about 28%, no sharp cut-off; inactive means mostly below about 43%
SARS PLP yeast – qHTS of Yeast-based Assay for SARS-CoV PLP; S. cerevisiae expressing SARS-CoV PLpro, growth rescue; Potency, µM (doses to about 32.9 µM), hits mostly activators; 330,000 compounds, 0.19% hits; AID 485353, 2010; calls by dose curve; further: nearly all actives have a fitted effect of over 55% in size
Pf growth 96h – Primary qHTS for delayed death inhibitors of the malarial parasite plastid, 96 hour incubation; P. falciparum luciferase reporter growth, 96 h; Potency, µM (highest dose often 28.7 µM), actives largely listed as inhibitors; 320,000 compounds, 6.9% hits; AID 504834, 2011
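P. falciparum expressing integrated firefly luciferase, in erythrocytes at 2% hematocrit, 0.05% parasitemia, incubated with compounds 96 h at 37 C, 5% CO2. Growth inhibition read as loss of luminescence; two-generation exposure targets delayed-death apicoplast inhibitors.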
Large screens that a line does not name were inactive. Unless noted, the call rests on the fitted dose curve; in most records, active means well fitted curve in the direction sought with a large enough effect; inconclusive means small, poorly fitted or top-dose-only effect, or another doubt; inactive means no such curve, though single readings can be large; an effect the other way counts as inactive or inconclusive.

CCc1cc2c(=O)n(C(C)C(=O)OC3CCCCC3)cnc2s1 (centres undefined)	CHX counter 41, Shiga inhibitor 37
c1ccc(-n2nnc(-c3nccs3)n2)cc1	none (no result: CHX counter, Pf growth 48h, Shiga inhibitor, SARS PLP yeast, Pf growth 96h)
CCOc1ccc(/C=N/n2c(SC)nnc2-c2ccccc2)cc1OCC	none
Cc1nnc2sc(-c3ccc(N(C)C)cc3)nn2c1=O	CHX counter 27.7, Shiga inhibitor 53.7, Pf growth 96h 10.4µM
COc1ccccc1C(=O)NC(=S)Nc1ccc(N2CCCC2)cc1	none
Cc1ccsc1/C=N/NC(=O)c1c[nH]c2ccccc12	CHX counter 59.9, Shiga inhibitor 106.3
COc1ccccc1NC(=O)c1cccs1	none (no result: Pf growth 96h)
N#CCCN1CCCN(CCC#N)CCN(CCC#N)CCCN(CCC#N)CC1	none
Cn1c(CC(=O)Nc2ccccc2)c(Sc2ccccc2)c2ccccc21	Pf growth 48h inconclusive, Pf growth 96h 8.3µM
COc1ccc(-c2nn(-c3ccccc3)cc2/C=N/NS(=O)(=O)c2ccccc2)cc1	Pf growth 48h inconclusive, Pf growth 96h 11.7µM
Cc1occc1C(=O)/C(C#N)=C/c1ccc(O)c(Br)c1	none
COC(=O)N/N=C/c1ccc(-c2cc(Cl)cc(Cl)c2)o1	Pf growth 48h inconclusive, Pf growth 96h inconclusive
CN(C)c1ccc(-c2nn3c(-c4cccnc4)nnc3s2)cc1	Pf growth 48h inconclusive
Cc1onc(-c2ccccc2)c1C(=O)OCC(=O)Nc1cc(S(=O)(=O)N2CCOCC2)ccc1Cl	Pf growth 96h inconclusive
Cc1ccc2c(c1)c1c(n2C)-c2[nH]ncc2CC1	CHX counter 15, Shiga inhibitor 78
CCc1ccc(OCC(=O)Nc2ccc(S(=O)(=O)N3CCCC3)cc2)c(Br)c1	Pf growth 48h 13µM (no result: Pf growth 96h)
CC(=O)NC(Nc1c(C)n(C)n(-c2ccccc2)c1=O)C(Cl)(Cl)Cl (centres undefined)	Pf growth 96h inconclusive
COCCN1C=C(C(=O)OC)C(c2cc3c(cc2Br)OCO3)C(C(=O)OC)=C1	Pf growth 48h 5.9µM, Pf growth 96h inconclusive
Cc1ccc2cc(CN(C(=O)c3ccncc3)C(C)C)c(=O)[nH]c2c1	Pf growth 48h inconclusive, Pf growth 96h 8.28µM
CC1CC(C)CN(c2ncc3c(n2)CC(c2ccccc2Cl)CC3=O)C1 (centres undefined)	Pf growth 48h 10µM, Pf growth 96h 15µM
CC(=Nc1ccc(Br)cc1)c1sc2ccccc2c1O	CHX counter 60, Shiga inhibitor 111
Cc1cc(N2CCOCC2)n2nc(C)c(-c3ccccc3Cl)c2n1	Pf growth 48h inconclusive, Pf growth 96h 5.22µM
CCOc1c(Br)cc(CNc2ccc3c(c2)OCCO3)cc1OC	CHX counter 48.8, AMA1 RON2 block inconclusive, Shiga inhibitor 97.5, Pf growth 96h 0.828µM (no result: Pf growth 48h)
CC1(C#N)c2ccccc2C(Br)=CN1C(=O)c1ccccc1 (centres undefined)	Pf growth 48h 10µM, Pf growth 96h inconclusive (no result: CHX counter, Shiga inhibitor)
CCC(c1nnnn1Cc1ccccc1)N1CCN(C(=O)c2ccco2)CC1 (centres undefined)	none
Cc1onc(-c2ccncc2)c1C(=O)O	CHX counter 26.9, Shiga inhibitor 54.9
CCCCN(C(=O)c1cccc2c(=O)c(C)c(-c3ccccc3)oc12)c1ccccc1	Pf growth 48h inconclusive, Pf growth 96h 4.15µM
O=C(Nc1cccc(F)c1)Nc1ccc2c(c1)OCO2	CHX counter 59, Shiga inhibitor 85
C=CCOc1ccc(C2C(C#N)=C(N)N(Nc3ccccc3)C3=C2C(=O)CC(C)(C)C3)cc1OC (centres undefined)	Pf growth 48h 8.28µM, Pf growth 96h 8.28µM
COc1cc2c(cc1OC)C(C)N(C(=O)c1ccc(Br)o1)CC2 (centres undefined)	none
CCC(C)NC(=O)CSc1nc2ccccc2c(=O)n1Cc1ccc(OC)cc1 (centres undefined)	Pf growth 96h 1.7µM (no result: Pf growth 48h)
Cc1ccc(-c2nc(C#N)c(NCc3cccc4c3OCO4)o2)cc1	CHX counter 26, Shiga inhibitor 59 (no result: Pf growth 96h)
CC(=O)N(C)c1ccc(NC(=O)c2ccco2)cc1	CHX counter 29.7, Shiga inhibitor 151.8
Cc1cccc2cc(-c3nc4ccc(C(=O)O)cc4[nH]3)c(=O)oc12	CHX counter 25, Shiga inhibitor 37
COc1cccc(OCCSc2nnc3sc4ccccc4n23)c1	CHX counter 39.9, Shiga inhibitor 21.0
Cc1cc(NC(=O)C2CCCO2)ccc1Br (centres undefined)	Pf growth 96h inconclusive
Cc1ccccc1NC(=O)Nc1ccc2c(c1)OCO2	CHX counter 44.4, Shiga inhibitor 76.6
C=COCCNC(=S)Nc1cccc(Cl)c1	none
COc1cc(-c2cc(C(=O)Nc3c(Cl)cc(Cl)cc3Cl)c3ccccc3n2)cc(OC)c1OC	Pf growth 48h 13µM, Pf growth 96h inconclusive
CCN(C(=O)C1CCN(c2nc(-c3ccc(OC)cc3)no2)CC1)c1ccc(OC)cc1	Pf growth 48h 9.3µM
CC1(C)CN2C(=S)N(c3ccccc3)C(c3ccccc3)N2C1 (centres undefined)	Pf growth 96h 8.3µM (no result: Pf growth 48h)
CCOc1ccccc1NC(=O)CCS(=O)(=O)c1cccc2nonc12	Pf growth 96h inconclusive
Cc1ccc(NC(=O)c2ccc(CSc3nnc(C)s3)cc2)cc1	CHX counter 54.7, Shiga inhibitor 139.7
COc1ccc(CNc2nc3ccc(C)cc3s2)c(OC)c1OC	CHX counter 15, Pf growth 48h inconclusive, Shiga inhibitor 41
CCOC(=O)NN=C1CN(S(=O)(=O)c2ccc(C)cc2)C1	none
CCOC(=O)c1ccc(N2CCOCC2)c(NC(=O)c2c(-c3ccccc3)noc2C)c1	Pf growth 48h 13.1µM, Pf growth 96h inconclusive
CN1CCN(C(=S)SCc2nc(N)nc(Nc3ccc(F)cc3)n2)CC1	CHX counter 19, Pf growth 48h inconclusive
CCOC(=O)C1=C(N)Oc2cc(O)ccc2C1c1ccc(F)cc1F (centres undefined)	Pf growth 96h inconclusive
CC(=O)OCC1O[C@@H](O[C@@H]2C[C@H]3C(C)(C)[C@H](OC(C)=O)CC[C@]3(C)[C@H]3CC[C@]45C[C@]4(CC[C@H]5[C@@H](C)C[C@@H](O)[C@H](O)C(C)(C)O)[C@@]32C)[C@H](O)[C@@H](O)[C@@H]1O (some centres undefined)	Pf growth 48h 12µM, Pf growth 96h 5.9µM (no result: AMA1 RON2 block)
COc1cccc(OC)c1C(=O)Nc1cccc(-c2nc3ccccc3[nH]2)c1	none
O=C(Oc1cc2oc(=O)c3c(c2cc1Cl)CCCC3)c1cccs1	Pf growth 96h inconclusive
CC(C)Oc1cc(F)ccc1-c1cc(C(=O)NCc2cccnc2)[nH]n1	none (no result: CHX counter, Pf growth 48h, Shiga inhibitor, SARS PLP yeast, Pf growth 96h)
Cc1ccc2ccccc2c1CSc1nc(N)nc2c1ncn2CC(C)C	none (no result: CHX counter, Pf growth 48h, Shiga inhibitor, SARS PLP yeast, Pf growth 96h)
O=C(CN1CCN(S(=O)(=O)c2ccc(Br)cc2)CC1)Nc1ccc(F)cc1F	CHX counter 13
COCC(=O)N(Cc1ccccc1)c1ccccn1	Pf growth 96h inconclusive
Cc1nn(Cc2ccc(Cl)cc2)c(C)c1NC(=O)c1cc(-c2ccco2)on1	Pf growth 48h inconclusive
O=S1(=O)CC(N2CCCCC2)CN1C1CCCCC1 (centres undefined)	none (no result: CHX counter, Pf growth 48h, Shiga inhibitor, SARS PLP yeast, Pf growth 96h)
COc1ccc(NC(=O)Nc2cc(C)ccc2F)cc1OC	CHX counter 18.1, Shiga inhibitor 40.8, Pf growth 96h inconclusive
CCN1CCCC1CNC(=O)c1ccc2c(c1)N(Cc1cccc(Cl)c1)C(=O)c1ccccc1S2(=O)=O (centres undefined)	Pf growth 48h inconclusive, Pf growth 96h inconclusive
C/C(=N\NC(=S)Nc1c(C)cccc1C)c1cc2ccccc2o1	Pf growth 48h inconclusive, Pf growth 96h 12µM
